Test results published in the antibiotic and cytotoxicity screens of Wong et al. (2023).
Hit rate of the full screen: of about 39,000 compounds, about 3,300 (8.5%) were called active. Shown is part of a subset that was picked to be rich in actives.

These compounds were tested on HepG2 (assay: cytotoxicity call (relative viability < 0.9)). Settings: 10 µM.

SMILES | cytotoxicity call
C[C@@H]1CN([C@@H](C)CO)S(=O)(=O)c2ccc(C#Cc3ccc(F)cc3)cc2O[C@@H]1CN(C)S(=O)(=O)c1ccc(F)cc1 | inactive
COCC(=O)N1[C@H](C(=O)NCc2ccccc2)[C@@H](CO)[C@@H]2Cn3c(cccc3=O)[C@@H]21 | inactive
COc1ccc(S(=O)(=O)N2C[C@H](O)COC[C@@H]3O[C@H](CC(=O)NCc4ccc(Cl)c(Cl)c4)CC[C@H]32)cc1 | inactive
C[C@H]1CCCCO[C@H](CN(C)S(=O)(=O)c2cccs2)[C@@H](C)CN([C@@H](C)CO)C(=O)c2cc(NC(=O)Nc3ccccc3)ccc2O1 | inactive
C=CCCN(CC#C[C@H]1Oc2ccccc2S(=O)(=O)N2CCC[C@@H]12)S(=O)(=O)c1ccc(C)cc1 | active
C[C@@H]1CCCCO[C@H](CN(C)C(=O)NC2CCCCC2)[C@@H](C)CN([C@@H](C)CO)C(=O)c2cc(NS(=O)(=O)c3ccccc3)ccc2O1 | inactive
Br.Cc1ccc(Sc2ccccc2N2CCNCC2)c(C)c1 | active
CO[C@@H]1[C@@H](O[C@@H]2O[C@H](C)[C@@H](O[C@H]3C[C@@](C)(O)[C@@H](OC(=O)CC(C)C)[C@H](C)O3)[C@H](N(C)C)[C@H]2O)[C@@H](CC=O)C[C@@H](C)[C@@H](O)/C=C/C=C/CC(C)OC(=O)C[C@H]1OC(C)=O (stereo not given in full) | active
C[C@@H]1CCCCO[C@H](CN(C)S(=O)(=O)c2ccc(Cl)cc2)[C@H](C)CN([C@H](C)CO)C(=O)c2cc(NS(=O)(=O)c3ccc(F)cc3)ccc2O1 | inactive
C[C@@H]1CN([C@@H](C)CO)C(=O)c2cc(NC(=O)c3ccncc3)ccc2O[C@@H](C)CCCCO[C@@H]1CN(C)Cc1ccccc1 | inactive
CNC(=O)C[C@H]1CC[C@H]2[C@@H](COC[C@H](O)CN2C(=O)Nc2ccc3c(c2)OCO3)O1 | inactive
CN1CCN(C(=O)C[C@@H]2CC[C@H]3[C@@H](COC[C@@H](O)CN3C(=O)C3CCOCC3)O2)CC1 | inactive
CC1=CC2(CO)C(=O)[C@]3(CO3)C1[C@H]1[C@]2(C)C=C(CO)C(=O)[C@]12CO2 (stereo not given in full) | inactive
C[C@@H]1CN([C@@H](C)CO)C(=O)c2cc(NC(=O)Nc3ccc4c(c3)OCO4)ccc2O[C@H]1CN(C)Cc1ccc(Oc2ccccc2)cc1 | inactive
Cc1noc(C)c1NC(=O)N(C)C[C@H]1OCCCC[C@H](C)Oc2ccc(NC(=O)c3ccccc3)cc2C(=O)N([C@@H](C)CO)C[C@@H]1C | inactive
C/C=C1\NC(=O)[C@H]2CSSCC/C=C/[C@H](CC(=O)N[C@H](C(C)C)C(=O)N2)OC(=O)[C@H](C(C)C)NC1=O | active
C[C@H](CO)N1C[C@H](C)[C@H](CN(C)C(=O)Nc2ccc3c(c2)OCO3)OCCCC[C@H](C)Oc2ccc(NS(=O)(=O)c3ccc(F)cc3)cc2C1=O | inactive
CN[C@@H]1[C@@H](C)O[C@@H](O[C@H]2[C@H](C)O[C@@H](O[C@@H]3/C(C)=C/C[C@@H]4C[C@@H](C[C@]5(C=C[C@H](C)[C@@H](C(C)C)O5)O4)OC(=O)[C@@H]4C=C(C)[C@@H](O)[C@H]5OC/C(=C\C=C\[C@@H]3C)[C@]54O)C[C@@H]2OC)C[C@H]1OC | active
Cc1ccc(S(=O)(=O)Nc2ccc3c(c2)C(=O)N([C@H](C)CO)C[C@@H](C)[C@H](CN(C)C(=O)Nc2ccc4c(c2)OCO4)OCCCC[C@@H](C)O3)cc1 | inactive
CO[C@@H]1[C@@H](O[C@@H]2O[C@H](C)[C@@H](O[C@H]3C[C@@](C)(O)[C@@H](O)[C@H](C)O3)[C@H](N(C)C)[C@H]2O)[C@@H](CC=O)C[C@@H](C)[C@@H](O[C@H]2CC[C@H](N(C)C)[C@@H](C)O2)/C=C/C=C/C[C@@H](C)OC(=O)C[C@H]1O | inactive
